Several values for one entry are separate records, joined by “and”; a condition that tells them apart may be missing. Identical values can stand only once. About 83,000 compounds went through this panel and 20% of them were active in at least one assay; those are over-represented in the sample as a whole.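 Activity criterion: percent growth below 10, measured after cells in 96-well plates were exposed to a single compound concentration for 48 hours.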 Activity calls are given as the source filed them.
What was measured:
Experiment in all cases: NCI-60 one-dose screen, 48 h (100 = growth as untreated, 0 = no growth, -100 = all killed)
Conditions in all cases: 10 µM unless noted
NCI-H23 lung = test system: NCI-H23 lung
NCI-H226 lung = test system: NCI-H226 lung
NCI-H322M lung = test system: NCI-H322M lung
HOP-62 NSCLC = test system: HOP-62 NSCLC
NCI-H460 lung = test system: NCI-H460 lung
HOP-92 NSCLC = test system: HOP-92 NSCLC
NCI-H522 lung = test system: NCI-H522 lung
A549/ATCC NSCLC = test system: A549/ATCC NSCLC
786-0 renal = test system: 786-0 renal
COLO 205 colon = test system: COLO 205 colon
DU-145 prostate = test system: DU-145 prostate
K-562 leukemia = test system: K-562 leukemia
MALME-3M melanoma = test system: MALME-3M melanoma
MDA-MB-231 breast = test system: MDA-MB-231 breast
RXF 393 renal = test system: RXF 393 renal
SF-268 CNS = test system: SF-268 CNS
SF-295 CNS = test system: SF-295 CNS
SF-539 CNS = test system: SF-539 CNS
UACC-257 melanoma = test system: UACC-257 melanoma
M14 melanoma = test system: M14 melanoma

Measured: growth

O=C(NC(CSSCC(NC(=O)OCc1ccccc1)C(=O)O)C(=O)O)OCc1ccccc1 (stereo not given)
inactive: NCI-H23 lung 93.2% and 97.3% | NCI-H226 lung 86.1% | NCI-H322M lung 92.9% and 102% | HOP-62 NSCLC 95% and 81.8% | NCI-H460 lung 95% and 107% | HOP-92 NSCLC 63.8% and 78.5% | NCI-H522 lung 70.3% | A549/ATCC NSCLC 80.5% | 786-0 renal 91.2% and 91.1% | COLO 205 colon 96.4% and 91.5% | DU-145 prostate 101% and 118% | K-562 leukemia 84.7% and 78.1% | MALME-3M melanoma 86.6% and 104% | MDA-MB-231 breast 90.5% and 108% | RXF 393 renal 81% and 113% | SF-268 CNS 92.4% and 107% | SF-295 CNS 89.6% and 103% | SF-539 CNS 93.7% and 91.8% | UACC-257 melanoma 91.9% | M14 melanoma 93.5% and 88.9%

CCN(CC)C(CC(=O)c1ccccc1)C(=O)c1ccccc1 (stereo not given)
inactive: NCI-H23 lung 102% | NCI-H226 lung 95% | NCI-H322M lung 107% | HOP-62 NSCLC 116% | NCI-H460 lung 106% | HOP-92 NSCLC 93.4% | NCI-H522 lung 71.7% | A549/ATCC NSCLC 102% | 786-0 renal 93.5% | COLO 205 colon 77.8% | DU-145 prostate 99.9% | K-562 leukemia 38.2% | MALME-3M melanoma 104% | MDA-MB-231 breast 110% | RXF 393 renal 115% | SF-268 CNS 98% | SF-295 CNS 103% | SF-539 CNS 101% | UACC-257 melanoma 95.5% | M14 melanoma 105%

CC(O)CCNC(c1ccccc1)C(O)c1ccccc1 (stereo not given)
inactive: NCI-H23 lung 105% | NCI-H226 lung 111% | NCI-H322M lung 112% | HOP-62 NSCLC 104% | NCI-H460 lung 106% | HOP-92 NSCLC 86% | NCI-H522 lung 89.8% | A549/ATCC NSCLC 117% | 786-0 renal 97.9% | COLO 205 colon 117% | DU-145 prostate 131% | K-562 leukemia 101% | MALME-3M melanoma 123% | MDA-MB-231 breast 104% | RXF 393 renal 115% | SF-268 CNS 111% | SF-295 CNS 102% | SF-539 CNS 115% | UACC-257 melanoma 108% | M14 melanoma 104%

CCOC(=O)C1=CC(=O)CC(C)(C)O1
inactive: NCI-H23 lung 104% and 107% | NCI-H226 lung 114% and 95.3% | NCI-H322M lung 99.2% and 125% | HOP-62 NSCLC 109% and 107% | NCI-H460 lung 107% and 109% | HOP-92 NSCLC 93.5% and 97.1% | NCI-H522 lung 79.7% and 96.2% | A549/ATCC NSCLC 119% and 81.9% | 786-0 renal 110% and 116% | COLO 205 colon 105% and 111% | DU-145 prostate 123% and 110% | K-562 leukemia 42% and 104% | MALME-3M melanoma 112% and 110% | MDA-MB-231 breast 114% and 106% | RXF 393 renal 118% and 114% | SF-268 CNS 108% and 103% | SF-295 CNS 125% and 114% | SF-539 CNS 110% and 109% | UACC-257 melanoma 106% and 95.7% | M14 melanoma 99.6% and 112%

O=[N+]([O-])c1ccc(N/N=C/C2CCCCCC2)c([N+](=O)[O-])c1
inactive: NCI-H23 lung 99.9% | NCI-H226 lung 101% | NCI-H322M lung 78.8% | HOP-62 NSCLC 97% | NCI-H460 lung 94.6% | HOP-92 NSCLC 82.6% | NCI-H522 lung 78.5% | A549/ATCC NSCLC 79.9% | 786-0 renal 96.7% | COLO 205 colon 94.6% | DU-145 prostate 92% | K-562 leukemia 83.4% | MALME-3M melanoma 98% | MDA-MB-231 breast 81.8% | RXF 393 renal 98% | SF-268 CNS 87.4% | SF-295 CNS 98.1% | SF-539 CNS 99.8% | UACC-257 melanoma 96.5% | M14 melanoma 85.1%

O=C1CCC(=O)N1CC1CC2CCC1C2 (stereo not given)
inactive: NCI-H23 lung 92.7% and 102% | NCI-H226 lung 95.9% and 92.2% | NCI-H322M lung 104% and 80.5% | HOP-62 NSCLC 96.2% and 86.7% | NCI-H460 lung 107% and 102% | HOP-92 NSCLC 99.9% and 101% | NCI-H522 lung 91.8% and 95.2% | A549/ATCC NSCLC 111% and 99.1% | 786-0 renal 98.5% and 97.6% | COLO 205 colon 117% and 92.5% | DU-145 prostate 127% and 98.7% | K-562 leukemia 71.2% and 94.1% | MALME-3M melanoma 98.1% and 87.7% | MDA-MB-231 breast 98.8% | RXF 393 renal 105% and 106% | SF-268 CNS 100% and 95.2% | SF-295 CNS 83.4% and 90.2% | SF-539 CNS 101% and 87.8% | UACC-257 melanoma 104% and 83.5% | M14 melanoma 103% and 95.6%

ON=C(C1CCCCC1)C1CCCCC1
inactive: NCI-H23 lung 97.8% | NCI-H226 lung 102% | NCI-H322M lung 93.2% | HOP-62 NSCLC 99.5% | NCI-H460 lung 108% | HOP-92 NSCLC 85.7% | NCI-H522 lung 107% | A549/ATCC NSCLC 95.9% | 786-0 renal 99.9% | COLO 205 colon 109% | DU-145 prostate 107% | K-562 leukemia 108% | MALME-3M melanoma 91.9% | MDA-MB-231 breast 95.3% | RXF 393 renal 109% | SF-268 CNS 98.1% | SF-295 CNS 105% | SF-539 CNS 96.3% | UACC-257 melanoma 99.5% | M14 melanoma 109%

CC(C)(C)OC(=O)c1ccc(NCc2cc(O)ccc2O)cc1
inactive: NCI-H23 lung 59.5% | NCI-H322M lung 84.1% | HOP-62 NSCLC 45.1% | NCI-H460 lung 53.4% | HOP-92 NSCLC 17.5% | A549/ATCC NSCLC 40.9% | COLO 205 colon 10.8% | DU-145 prostate 57% | SF-268 CNS 16.5% | SF-295 CNS 78.4% | M14 melanoma 44.5%
active: NCI-H226 lung 9.37% | NCI-H522 lung -78.4% | 786-0 renal -72.7% | K-562 leukemia 3.17% | MALME-3M melanoma -40.2% | MDA-MB-231 breast -38.2% | RXF 393 renal -68.3% | SF-539 CNS -70.1% | UACC-257 melanoma -6.29%

Nc1ccc(Cl)c(S(=O)(=O)O)c1
inactive: NCI-H23 lung 97% | NCI-H226 lung 97.1% | NCI-H322M lung 89.2% | HOP-62 NSCLC 100% | NCI-H460 lung 105% | HOP-92 NSCLC 106% | NCI-H522 lung 99.1% | A549/ATCC NSCLC 106% | 786-0 renal 104% | COLO 205 colon 111% | DU-145 prostate 105% | K-562 leukemia 104% | MALME-3M melanoma 112% | MDA-MB-231 breast 111% | RXF 393 renal 95.1% | SF-268 CNS 102% | SF-295 CNS 112% | SF-539 CNS 94.3% | UACC-257 melanoma 98.8% | M14 melanoma 98.9%

Nc1[nH][nH]c(=O)c1N=Nc1ccccc1
inactive: NCI-H23 lung 98.7% and 99% | NCI-H226 lung 106% and 91.8% | NCI-H322M lung 129% and 102% | HOP-62 NSCLC 104% and 105% | NCI-H460 lung 99.8% and 117% | HOP-92 NSCLC 101% | NCI-H522 lung 88.9% and 79.1% | A549/ATCC NSCLC 103% and 110% | 786-0 renal 113% and 109% | COLO 205 colon 107% and 112% | DU-145 prostate 109% and 111% | K-562 leukemia 137% and 92.5% | MALME-3M melanoma 128% and 115% | MDA-MB-231 breast 93.8% and 119% | RXF 393 renal 123% and 107% | SF-268 CNS 103% and 114% | SF-295 CNS 111% and 114% | SF-539 CNS 102% and 106% | UACC-257 melanoma 109% | M14 melanoma 102% and 112%

CN(C)C(=N)N=C(N)N
101% (inactive) and -7.3% (active): RXF 393 renal
inactive: NCI-H23 lung 100% and 120% | NCI-H226 lung 110% and 133% | NCI-H322M lung 107% and 154% | HOP-62 NSCLC 95.5% and 99.5% | NCI-H460 lung 113% and 125% | HOP-92 NSCLC 114% and 122% | NCI-H522 lung 64.1% and 166% | A549/ATCC NSCLC 99.8% and 118% | 786-0 renal 103% and 101% | COLO 205 colon 135% | DU-145 prostate 120% | K-562 leukemia 130% | MALME-3M melanoma 116% and 269% | MDA-MB-231 breast 95.8% and 114% | SF-268 CNS 99.9% and 103% | SF-295 CNS 113% and 178% | SF-539 CNS 98.5% and 109% | M14 melanoma 99.2% and 101%
108% (inactive) and -0.171% (active): UACC-257 melanoma

Oc1ccc(O)c(-c2ccccc2)c1
inactive: NCI-H23 lung 63.1% | NCI-H226 lung 54.9% | NCI-H322M lung 42.9% | HOP-62 NSCLC 46.6% | NCI-H460 lung 19.7% | HOP-92 NSCLC 85.8% | A549/ATCC NSCLC 66.1% | 786-0 renal 65.6% | COLO 205 colon 85.9% | DU-145 prostate 77.6% | K-562 leukemia 30.4% | MALME-3M melanoma 84.6% | MDA-MB-231 breast 66% | RXF 393 renal 73.8% | SF-268 CNS 53.7% | SF-295 CNS 17.7% | SF-539 CNS 46.3% | UACC-257 melanoma 88.4% | M14 melanoma 65.9%
active: NCI-H522 lung -68.3%
